Common to all, as to assay: NCI-60 one-dose screen, 48 h (100 = growth as untreated, 0 = no growth, -100 = all killed)
Common to all, as to conditions: 10 µM unless noted

Assay [1] relates to SR leukemia.
For assay [2], the system named is RPMI-8226 leukemia.
In assay [3] the test system is OVCAR-8 ovarian.
Assay [4] concerns OVCAR-5 ovarian.
The test system of assay [5] is OVCAR-4 ovarian.
Assay [6] has as its system SK-OV-3 ovarian.
The test system of assay [7] is IGROV1 ovarian.
The subject of assay [8] is HS 578T breast.
For assay [9], the system named is NCI/ADR-RES ovarian.
The subject of assay [10] is T-47D breast.
The subject of assay [11] is BT-549 breast.
In assay [12] the test system is MDA-MB-435 melanoma.
Assay [13] has as its system SW-620 colon.
Assay [14] concerns MCF7 breast.
Assay [15] deals with HCT-116 colon.
In assay [16] the test system is HCC-2998 colon.
Assay [17] concerns KM12 colon.

About 83,000 compounds went through this panel and 20% of them were active in at least one assay; those are over-represented in the sample as a whole.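 Percent growth is the endpoint: 0 to 100 indicates growth inhibition (40 means 60% inhibition), 0 means no net growth, and negative values indicate cell death.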 A number with no mark means an inactive call. Calls of active or inactive are those of the source. The calls were made as follows: active = growth percent below 10; inactive = the rest.

For the molecule `COc1cc(/C=N/Nc2ccnc3cc(Cl)ccc23)cc(OC)c1O`, the growth in assay [1] is -23.9% (active); in assay [2] it was -9.43% (active); in assay [3] it was -56% (active); in [4] it was -5% (active); in [5] it was -50.2% (active); in assay [6] it was 109%. Moreover, the growth in [7] was -83.8% (active); in [8], -38.8% (active); in assay [9] it was 2.57% (active); in assay [10], -56.5% (active); in [11], 103%; in assay [12] it was -85.9% (active). For the same molecule, the growth is -30.4% (active) in assay [13]; -72.3% (active) in assay [14]; -68.7% (active) in [15]; -81.9% (active) in [16]; -53.8% (active) in assay [17].

`Cc1cc(-c2ccc3nc(N)sc3c2)nc2ccc3[nH]ncc3c12`: the growth in assay [1] is 13.7%; in assay [2] it was 39.6%; in [3], 41.2%; in assay [4] it was 57.6%; in [5] it was 61.6%; in [6] it was 31.5%. Further, the growth in assay [7] was 33.6%; in assay [8] it was 6.21% (active); in assay [9], 13.6%; in [10], 58.5%; in assay [11], 33%; in assay [12] it was -44.2% (active). For the same molecule, the growth was 15.7% in assay [13]; 21% in assay [14]; 21.8% in assay [15]; 66.3% in assay [16]; 34.6% in assay [17].

As to `CNC(=O)c1cc(Oc2ccc3nc(NC(=O)c4cccc(C(F)(F)F)c4)sc3c2)ccn1`, the growth in [1] is 111%; in assay [2] it was 112%; in assay [3], 106%; in assay [4], 97.7%; in assay [5], 101%; in assay [6], 111%. Moreover, the growth is 107% in assay [7]; 102% in [8]; 101% in assay [9]; 96.9% in assay [10]; 105% in assay [11]; 95.1% in [12]. For the same molecule, the growth in assay [13] was 105%; in assay [14] it was 85.6%; in assay [15], 94.1%; in assay [16] it was 109%; in assay [17], 102%.

On to `COc1cc(C(=O)c2cc(C(C)=O)c3c4ccccc4ccn23)cc(OC)c1OC`, for which the growth in [1] was 16.8%; in assay [2], 52.3%; in assay [3], 62.9%; in [4], 69.9%; in [5], 69.1%; in assay [6] it was 56.2%. Besides, the growth is 52.6% in [7]; 40.5% in assay [8]; 27.9% in assay [9]; 24.8% in assay [10]; 59% in [11]; 5.4% (active) in assay [12]. For the same molecule, the growth in assay [13] was 44.5%; in assay [14] it was 34.2%; in assay [15] it was 42.2%; in [16], 62.9%; in assay [17] it was 43.9%.

Take `CCc1ccc(NC(=O)N[C@@H](Cc2cccc(F)c2)C(=O)N[C@@H]2C(=O)N3CCC[C@H]3C(=O)N3CCCC[C@H]3C(=O)N[C@@H](C)C(=O)N3C[C@H](C)C[C@H]3C(=O)O[C@H]2C)c(F)c1`: the growth in [1] was 21.2%; in assay [2], 12.3%; in assay [3], 23.1%; in assay [4], 23.9%; in assay [5] it was 23.9%; in [6], 24.9%. Besides, the growth in [7] was 35.9%; in [8], 26.3%; in [9], 18.4%; in [10] it was 29.6%; in assay [11] it was 17.9%; in assay [12], 19.2%. The growth was 34.4% in assay [13]; 15.2% in assay [14]; 3.62% (active) in assay [15]; 5.04% (active) in [16]; 33.6% in [17].

Take `COc1ccc(C(=O)n2cc(C=O)c3ccccc32)cc1`: the growth in [1] is 65.5%; in assay [2] it was 98.2%; in assay [3], 96.4%; in assay [4], 102%; in assay [5], 111%; in assay [6] it was 133%. Moreover, the growth in assay [7] was 93.4%; in assay [8], 101%; in [9], 94.7%; in assay [10], 106%; in [11], 100%; in assay [12], 88.8%. The growth in assay [13] is 90%; in assay [14] it was 82.1%; in [15], 91.3%; in assay [16] it was 104%; in assay [17], 102%.

Regarding `COc1cc(OC)c(S(N)(=O)=O)cc1C(=O)/C=C/c1ccccc1`, the growth is 8.18% (active) in assay [1]; 18.5% in [2]; 65.3% in assay [3]; 27.1% in assay [4]; 77.7% in assay [5]; 81.1% in assay [6]. The growth in [7] is 25.7%; in assay [8] it was 26.5%; in [9], 48.3%; in assay [10] it was 13.6%; in assay [11], 16.7%; in [12] it was 9.57% (active). The growth is 3.85% (active) in [13]; 10.9% in assay [14]; 11.7% in assay [15]; 22.3% in [16]; 3.96% (active) in [17].

As for `NC(N)=NS(=O)(=O)c1ccc(N=NC2C(=O)NN(c3ccccc3)C2=O)cc1` (stereo not drawn), the growth is 109% in [1]; 98.8% in [2]; 104% in assay [3]; 101% in assay [4]; 104% in assay [5]; 112% in assay [6]. In addition, the growth is 103% in [7]; 89% in assay [8]; 99.9% in [9]; 95.8% in assay [10]; 107% in [11]; 101% in [12]. Besides, the growth was 100% in assay [13]; 93.2% in assay [14]; 97.3% in assay [15]; 103% in assay [16]; 103% in assay [17].

As to `O=C1c2c(c3c4cc(Br)ccc4[nH]c3c3ccc4ccccc4c23)C(=O)N1CCN1CCNCC1`, the growth is -14.3% (active) in assay [1]; -9.87% (active) in [2]; 57.3% in [3]; 113% in [4]; 103% in assay [5]; 93.6% in [6]. Besides, the growth in assay [7] was 68.5%; in assay [8] it was 115%; in [9] it was 69.5%; in assay [10] it was 61.8%; in assay [11], 87.6%; in assay [12], 92.5%. Besides, the growth was -58.4% (active) in assay [13]; -73.7% (active) in assay [14]; 11.2% in assay [15]; 51.5% in assay [16]; 88.6% in assay [17].

The values above are taken from PubChem BioAssay (NCI).
